From PubChem BioAssay (NCATS)
Records with an inconclusive call do not appear. Activity calls are given as the source filed them. Unless noted, calls follow the shape of the dose curve; as a rule, active = well fitted curve in the direction sought with a large enough effect; inconclusive = small, poorly fitted or top-dose-only effect, or another doubt; inactive = no such curve, though single readings can be large; an effect the other way counts as inactive or inconclusive.

Experiments:
[1] = molecular target: Cytochrome P450 1A2 (Homo sapiens) (UniProt P05177); experiment: p450-cyp1a2 (AID 410; calls by dose curve; also: potency is read from the fitted curve at half-maximal effect)
Chain of Cytochrome P450 1A2 (Homo sapiens) (P05177 whole entry, looked up): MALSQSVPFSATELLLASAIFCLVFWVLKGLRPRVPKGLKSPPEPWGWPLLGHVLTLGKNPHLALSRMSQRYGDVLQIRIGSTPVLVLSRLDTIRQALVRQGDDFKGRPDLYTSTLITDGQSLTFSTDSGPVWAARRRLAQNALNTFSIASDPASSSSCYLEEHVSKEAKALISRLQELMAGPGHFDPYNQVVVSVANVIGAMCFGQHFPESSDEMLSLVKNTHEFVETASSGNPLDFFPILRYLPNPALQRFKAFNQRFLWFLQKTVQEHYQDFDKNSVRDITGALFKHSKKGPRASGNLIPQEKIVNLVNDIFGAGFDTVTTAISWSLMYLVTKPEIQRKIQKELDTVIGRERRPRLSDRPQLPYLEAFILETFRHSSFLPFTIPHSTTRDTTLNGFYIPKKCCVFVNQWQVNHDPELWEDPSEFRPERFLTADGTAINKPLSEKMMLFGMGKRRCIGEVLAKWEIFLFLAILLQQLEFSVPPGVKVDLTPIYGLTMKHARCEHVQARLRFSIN
In short: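 Human CYP1A2 (20nM) demethylated Luciferin-ME at its Km (100uM) in 100mM KPO4. After 10 min compound preincubation, NADPH regeneration ran the reaction 60 min at room temperature. Luciferin was read by luminescence, normalized to 57 uM furafylline.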

[2] = molecular target: Glucocorticoid receptor (Homo sapiens) (UniProt P04150); experiment: GR-GFP Redistribution (AID 450;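 active = compounds whose dose series gives a full or clear partial fitted curve of increased nuclear translocation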; also: potency is read from the fitted curve at half-maximal effect)
Chain of Glucocorticoid receptor (Homo sapiens) (P04150 whole entry, looked up, the tested form may be a part): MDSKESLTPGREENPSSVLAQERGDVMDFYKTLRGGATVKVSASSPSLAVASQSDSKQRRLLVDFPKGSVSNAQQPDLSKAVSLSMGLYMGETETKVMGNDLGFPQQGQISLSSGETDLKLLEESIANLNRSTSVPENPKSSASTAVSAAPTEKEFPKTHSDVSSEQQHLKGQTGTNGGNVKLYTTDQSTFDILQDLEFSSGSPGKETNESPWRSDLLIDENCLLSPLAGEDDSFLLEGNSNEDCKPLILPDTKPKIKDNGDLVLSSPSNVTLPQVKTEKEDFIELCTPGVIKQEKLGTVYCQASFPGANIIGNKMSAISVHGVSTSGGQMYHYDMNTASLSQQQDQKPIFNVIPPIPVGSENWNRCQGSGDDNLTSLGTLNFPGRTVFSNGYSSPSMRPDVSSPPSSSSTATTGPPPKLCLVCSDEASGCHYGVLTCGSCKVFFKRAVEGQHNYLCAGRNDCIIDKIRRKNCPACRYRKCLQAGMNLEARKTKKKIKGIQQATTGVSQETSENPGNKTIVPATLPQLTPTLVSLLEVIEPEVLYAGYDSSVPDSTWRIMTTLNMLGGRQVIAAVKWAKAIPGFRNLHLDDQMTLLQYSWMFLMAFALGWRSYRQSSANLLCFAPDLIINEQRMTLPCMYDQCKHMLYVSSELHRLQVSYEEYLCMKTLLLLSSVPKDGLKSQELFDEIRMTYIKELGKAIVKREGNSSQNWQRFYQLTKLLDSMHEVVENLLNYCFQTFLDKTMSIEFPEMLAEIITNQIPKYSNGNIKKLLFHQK

[3] = molecular target: Glucocorticoid receptor (Homo sapiens) (UniProt P04150); experiment: GR-EFC Redistribution (AID 451; calls by dose curve; also: potency is read from the fitted curve at half-maximal effect); conditions: CHO-K1 GR-EFC translocation, beta-gal luminescence, 2 h
In short: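 CHO-K1 cells stably expressing nuclear-localized β-gal enzyme acceptor and GR fused C-terminally to the enzyme donor fragment; ligand-driven nuclear translocation restores β-gal by complementation. Compounds titrated up to 46 uM final, 2 h at 37 °C; luminescence read.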

[4] = molecular target: Mitogen-activated protein kinase 10 (Mus musculus) (UniProt Q61831); experiment: JNK3 AlphaScreen Assay (AID 530; active = well fitted curve in either direction with a large enough effect, not every such curve was filed as active;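 also: kinase came from lysate of stimulated human HepG2 cells; signal reports phosphorylation of biotinylated GST-cJun 1-79 at Ser73 with 10 µM ATP; % is scaled to controls: 0 for no effect and ±100 for the full control effect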)
In short: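 JNK3 came from HepG2 lysates pre-activated with IL-1beta and TNF-alpha and phosphorylated biotinylated GST-cJun (1-79) at 10 uM ATP, pH 7.6, room temperature. Compounds were titrated. AlphaScreen signal used anti-phospho-cJun (Ser73) antibody.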

[5] = molecular target: 3',5'-cyclic-AMP phosphodiesterase 4B (Homo sapiens) (UniProt Q07343); experiment: qHTS Assay for Inhibitors of PDE-IV (AID 607; active = well fitted activation curve with a large enough effect in the main read-out, with a control signal flat, not every such curve was filed as active; also: % of control where 0% means no effect)
Chain of 3',5'-cyclic-AMP phosphodiesterase 4B (Homo sapiens) (Q07343 whole entry, looked up): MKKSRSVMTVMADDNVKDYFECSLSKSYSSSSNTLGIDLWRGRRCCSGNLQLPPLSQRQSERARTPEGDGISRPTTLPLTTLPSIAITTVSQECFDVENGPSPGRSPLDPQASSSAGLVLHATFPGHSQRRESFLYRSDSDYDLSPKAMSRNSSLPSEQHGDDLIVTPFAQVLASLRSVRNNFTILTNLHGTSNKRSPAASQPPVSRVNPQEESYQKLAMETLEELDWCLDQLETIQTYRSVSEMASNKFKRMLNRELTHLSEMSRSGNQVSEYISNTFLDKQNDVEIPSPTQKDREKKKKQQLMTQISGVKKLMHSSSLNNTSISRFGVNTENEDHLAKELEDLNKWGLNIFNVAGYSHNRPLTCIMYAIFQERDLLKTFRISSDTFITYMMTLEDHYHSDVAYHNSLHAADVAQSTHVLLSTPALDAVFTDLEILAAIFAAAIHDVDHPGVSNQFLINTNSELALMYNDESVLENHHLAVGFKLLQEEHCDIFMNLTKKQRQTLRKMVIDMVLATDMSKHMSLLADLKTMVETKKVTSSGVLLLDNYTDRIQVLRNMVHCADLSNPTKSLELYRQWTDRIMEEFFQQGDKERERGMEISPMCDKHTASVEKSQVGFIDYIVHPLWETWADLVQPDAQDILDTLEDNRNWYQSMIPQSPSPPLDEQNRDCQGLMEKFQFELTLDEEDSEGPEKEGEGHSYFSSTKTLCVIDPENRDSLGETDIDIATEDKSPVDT
In short: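 The readout is membrane depolarisation from a cAMP-sensing CNG channel, detected with a potential dye at ex 535/em 590. Cells were HEK293-derived (endogenous PDE-IV) at 1000 cells/well, titrated up to 22.9 uM final.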

[6] = molecular target: Cytochrome P450 2C19 (Homo sapiens) (UniProt P33261); experiment: qHTS Assay for Inhibitors and Substrates of Cytochrome P450 2C19 (AID 899); also: potency is read from the fitted curve at half-maximal effect; nearly all actives have a fitted effect of over 60% in size
Chain of Cytochrome P450 2C19 (Homo sapiens) (P33261 whole entry, looked up): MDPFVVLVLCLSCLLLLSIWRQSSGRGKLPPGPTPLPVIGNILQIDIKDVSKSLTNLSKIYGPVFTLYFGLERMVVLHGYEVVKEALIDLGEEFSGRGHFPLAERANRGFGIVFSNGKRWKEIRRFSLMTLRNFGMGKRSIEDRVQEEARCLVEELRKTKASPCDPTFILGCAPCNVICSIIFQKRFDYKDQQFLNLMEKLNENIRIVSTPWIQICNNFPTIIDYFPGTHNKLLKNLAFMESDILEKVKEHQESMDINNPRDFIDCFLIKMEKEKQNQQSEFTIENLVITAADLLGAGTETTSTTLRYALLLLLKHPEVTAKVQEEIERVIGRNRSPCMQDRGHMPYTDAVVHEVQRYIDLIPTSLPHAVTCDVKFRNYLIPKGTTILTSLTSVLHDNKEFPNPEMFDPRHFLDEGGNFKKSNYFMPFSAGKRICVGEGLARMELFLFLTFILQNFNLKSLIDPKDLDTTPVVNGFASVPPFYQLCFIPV
In short: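 Human CYP2C19 (5nM) with Luciferin-H EGE at 10uM (its KM) in 50mM KPO4 was preincubated with compound for 10 min at 37C. NADPH regeneration started a 60 min 37C reaction. Luciferin was read by luminescence, normalized to 57uM ketoconazole.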

[7] = molecular target: ATP-dependent 6-phosphofructokinase (Trypanosoma brucei brucei) (UniProt O15648); experiment: qHTS Assay to Find Inhibitors of T. brucei phosphofructokinase: hit validation (AID 492961);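 also: luminescence reports ADP formed as PFK phosphorylates fructose-6-phosphate with ATP; % is scaled to controls: 0 for no effect and ±100 for the full control effect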
Chain of ATP-dependent 6-phosphofructokinase (Trypanosoma brucei brucei) (O15648 whole entry, looked up): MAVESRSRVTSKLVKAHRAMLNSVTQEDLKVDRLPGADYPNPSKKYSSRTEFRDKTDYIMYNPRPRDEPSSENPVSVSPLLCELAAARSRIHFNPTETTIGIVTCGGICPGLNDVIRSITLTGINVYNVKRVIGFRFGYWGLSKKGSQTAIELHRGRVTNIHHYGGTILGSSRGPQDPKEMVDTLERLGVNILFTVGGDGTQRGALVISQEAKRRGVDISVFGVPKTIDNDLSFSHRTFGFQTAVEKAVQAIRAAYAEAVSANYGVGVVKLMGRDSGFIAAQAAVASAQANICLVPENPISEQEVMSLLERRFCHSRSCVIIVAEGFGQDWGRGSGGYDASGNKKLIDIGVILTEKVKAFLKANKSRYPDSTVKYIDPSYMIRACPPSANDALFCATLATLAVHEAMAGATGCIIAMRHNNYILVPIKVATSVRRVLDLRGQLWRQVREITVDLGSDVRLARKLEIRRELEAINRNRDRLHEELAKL
In short: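 PFK 1.25 nM, F6P 0.5 mM, ATP 0.1 mM, MgCl2 5 mM, 0.1 M TEA pH 8.0, Tween20 0.01%, BSA 0.1%; 45 min RT. ADP-Glo two-step detection, luminescence. qHTS titration; curve fitting with curve-class categorization.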

[8] = molecular target: Ubiquitin carboxyl-terminal hydrolase 1 (Homo sapiens) (UniProt O94782); experiment: Inhibitors of USP1/UAF1: Pilot qHTS (AID 504865);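 also: rhodamine fluorescence freed from ubiquitin-rhodamine substrate followed over time; top concentration of the series differs between compounds; % is scaled to controls: 0 for no effect and ±100 for the full control effect; nearly all actives have a fitted effect of over 35% in size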
Chain of Ubiquitin carboxyl-terminal hydrolase 1 (Homo sapiens) (O94782 whole entry, looked up): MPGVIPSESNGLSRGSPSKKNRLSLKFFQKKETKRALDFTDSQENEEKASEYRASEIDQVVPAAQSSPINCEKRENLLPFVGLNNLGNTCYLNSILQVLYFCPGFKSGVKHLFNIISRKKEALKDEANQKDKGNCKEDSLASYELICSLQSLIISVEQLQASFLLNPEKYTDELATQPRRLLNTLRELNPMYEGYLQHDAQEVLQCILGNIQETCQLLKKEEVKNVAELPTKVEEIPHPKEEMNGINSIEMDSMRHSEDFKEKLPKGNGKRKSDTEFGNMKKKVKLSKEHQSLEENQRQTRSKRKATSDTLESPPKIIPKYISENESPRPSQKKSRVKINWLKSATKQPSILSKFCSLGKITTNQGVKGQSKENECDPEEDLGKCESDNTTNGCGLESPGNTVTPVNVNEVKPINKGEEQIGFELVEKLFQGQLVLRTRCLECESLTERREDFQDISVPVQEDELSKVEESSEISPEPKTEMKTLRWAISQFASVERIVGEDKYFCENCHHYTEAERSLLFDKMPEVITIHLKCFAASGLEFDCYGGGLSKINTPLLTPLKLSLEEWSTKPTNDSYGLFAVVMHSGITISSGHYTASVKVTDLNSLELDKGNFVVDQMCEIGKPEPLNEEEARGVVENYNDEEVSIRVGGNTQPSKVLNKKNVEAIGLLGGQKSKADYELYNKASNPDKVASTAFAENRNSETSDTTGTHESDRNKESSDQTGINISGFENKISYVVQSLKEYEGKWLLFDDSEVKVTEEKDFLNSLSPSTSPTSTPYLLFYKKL
In short: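 Deubiquitinase activity followed as kinetic rhodamine fluorescence release from 150 nM Ub-Rho. 1 nM USP1/UAF1 with compound, after 15 min room-temperature preincubation, in HEPES pH 7.8 buffer containing TCEP, EDTA, BSA and Tween-20.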

[9] = molecular target: DNA dC->dU-editing enzyme APOBEC-3G (Homo sapiens) (UniProt Q9HC16); experiment: qHTS for inhibitors of Vif-A3G interactions: Validation (AID 588379); also: 0% is about no effect
Chain of DNA dC->dU-editing enzyme APOBEC-3G (Homo sapiens) (Q9HC16 whole entry, looked up): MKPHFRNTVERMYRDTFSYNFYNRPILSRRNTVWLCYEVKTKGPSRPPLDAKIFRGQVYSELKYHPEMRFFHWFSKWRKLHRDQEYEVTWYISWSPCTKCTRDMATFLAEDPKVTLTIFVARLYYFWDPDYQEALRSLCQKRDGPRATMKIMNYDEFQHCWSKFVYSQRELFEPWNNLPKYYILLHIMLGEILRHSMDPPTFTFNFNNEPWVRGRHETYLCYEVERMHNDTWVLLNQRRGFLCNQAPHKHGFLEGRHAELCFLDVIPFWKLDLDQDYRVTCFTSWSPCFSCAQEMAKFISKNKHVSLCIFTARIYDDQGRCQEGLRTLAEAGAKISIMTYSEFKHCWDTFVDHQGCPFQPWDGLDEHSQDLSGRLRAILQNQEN
In short: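 HeLa cells stably expressing Vif and A3G-eYFP, 700 cells/well, incubated overnight at 37 deg C, then exposed to compound overnight at 37 deg C. Inhibition of Vif-mediated degradation read as increased yellow fluorescence (Ex 488/Em 500-530) by laser-scanning cytometry.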

[10] = molecular target: Luciferin 4-monooxygenase (Photinus pyralis) (UniProt P08659); experiment: Biochemical firefly luciferase enzyme assay for NPC (AID 624030);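 also: purified P. pyralis luciferase at 10 nM with luciferin and ATP substrate; 0% = DMSO and -100% = full luciferase inhibition by PTC124 control; nearly all actives have a fitted effect of over 70% in size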
Chain of Luciferin 4-monooxygenase (Photinus pyralis) (P08659 whole entry, looked up): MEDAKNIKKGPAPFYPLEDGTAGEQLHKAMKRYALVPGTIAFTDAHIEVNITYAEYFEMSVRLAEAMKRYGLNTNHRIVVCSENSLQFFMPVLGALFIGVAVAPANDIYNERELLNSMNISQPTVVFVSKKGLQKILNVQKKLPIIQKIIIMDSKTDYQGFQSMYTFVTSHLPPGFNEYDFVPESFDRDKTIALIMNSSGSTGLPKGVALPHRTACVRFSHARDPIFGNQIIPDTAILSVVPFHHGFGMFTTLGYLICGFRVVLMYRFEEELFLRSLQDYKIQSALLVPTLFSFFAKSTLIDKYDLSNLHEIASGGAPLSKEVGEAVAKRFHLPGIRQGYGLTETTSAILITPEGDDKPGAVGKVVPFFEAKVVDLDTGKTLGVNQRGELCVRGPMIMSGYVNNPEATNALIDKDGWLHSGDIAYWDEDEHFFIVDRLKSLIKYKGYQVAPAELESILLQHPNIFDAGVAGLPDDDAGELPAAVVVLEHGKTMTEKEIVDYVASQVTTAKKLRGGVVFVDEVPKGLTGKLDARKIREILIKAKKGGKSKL
In short: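 Counter-screen for direct inhibition of the luciferase enzyme by approved-drug library compounds, run at 10 nM enzyme in 50 mM Tris acetate (final). Luminescence was read within 5 min of enzyme-buffer addition and normalized to PTC124 versus DMSO (0%).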

[11] = S16 Schwann cell viability assay (CellTiter-Glo assay) (AID 624031);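 also: cellular ATP luminescence as a viability measure; plate controls were DMSO-treated cells for no effect and cell-free wells for full effect; nearly all actives have a fitted effect of over 70% in size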
In short: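 Native S16 rat Schwann cells, 500-750 cells/well in DMEM with 10% FBS, dosed with compound after overnight culture and incubated 24h at 37 degree Celsius/5% CO2. Viability by CellTiter-Glo luminescence; % activity normalized to no-cell wells and DMSO-treated cells.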

[12] = S16 Schwann cell PMP22 intronic element firefly luciferase assay (AID 624032);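 also: plate controls were DMSO for no effect and PTC124 positive control mean for full effect; nearly all actives have a fitted effect of over 30% in size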
In short: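 Rat S16 Schwann cells stably carrying a PMP22 intronic element-driven Fluc reporter were seeded overnight, then exposed to compounds for 24 h at 37 °C. Luminescence was normalized to PTC124 (positive control) and DMSO (0% activity).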

[13] = S16 Schwann cell PMP22 intronic element beta-lactamase assay (AID 624044; calls by dose curve;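 also: 0% = DMSO and -100% = potassium clavulanate positive control; nearly all actives have a fitted effect of over 15% in size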); conditions: S16 rat Schwann cells, PMP22 element beta-lactamase FRET, 24 h; ratio activity, negative = inhibition: at 38.3 µM (top of the series)
In short: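 Rat S16 Schwann cells with beta-Lac driven by a PMP22 intronic element, compound-treated 24 h at 37 °C. LiveBLAzer FRET B/G read: 460 nm normalized to potassium clavulanate vs DMSO; 535 nm FRET as viability; concentration-effect curves classified.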

[14] = qHTS profiling for inhibitors of Plasmodium falciparum proliferation (AID 504749);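 also: 0% = DMSO vehicle and full inhibition = artemisinin control; nearly all actives have a fitted effect of over 60% in size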; conditions: P. falciparum in erythrocytes, SYBR Green DNA, 72 h, at 28.7 µM (top of the series)
In short: (§1)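 P. falciparum-infected erythrocytes (0.3% parasitemia, 2.5% hematocrit final) were exposed to compounds for 72 h at 37 C in 5% CO2, then lysed with SYBR Green buffer overnight at room temperature; parasite DNA fluorescence was normalized to artemisinin and DMSO controls.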

3D7 = experiment: as above; conditions: P. falciparum in erythrocytes, SYBR Green DNA, 72 h; series mostly up to 28.7 µM
In short: as §1

7G8 = experiment: as above; conditions: P. falciparum in erythrocytes, SYBR Green DNA, 72 h; series mostly up to 28.7 µM
In short: as §1

AA1029 = experiment: as above; conditions: P. falciparum in erythrocytes, SYBR Green DNA, 72 h; series mostly up to 28.7 µM
In short: as §1

AS120 = experiment: as above; conditions: P. falciparum in erythrocytes, SYBR Green DNA, 72 h; series mostly up to 28.7 µM
In short: as §1

ATS189 = experiment: as above; conditions: P. falciparum in erythrocytes, SYBR Green DNA, 72 h; series mostly up to 28.7 µM
In short: as §1

ATS95 = experiment: as above; conditions: P. falciparum in erythrocytes, SYBR Green DNA, 72 h; series mostly up to 28.7 µM
In short: as §1

C2A = experiment: as above; conditions: P. falciparum in erythrocytes, SYBR Green DNA, 72 h; series mostly up to 28.7 µM
In short: as §1

CP185 = experiment: as above; conditions: P. falciparum in erythrocytes, SYBR Green DNA, 72 h; series mostly up to 28.7 µM
In short: as §1

CP191 = experiment: as above; conditions: P. falciparum in erythrocytes, SYBR Green DNA, 72 h; series mostly up to 28.7 µM
In short: as §1

CP192 = experiment: as above; conditions: P. falciparum in erythrocytes, SYBR Green DNA, 72 h; series mostly up to 28.7 µM
In short: as §1

CP194 = experiment: as above; conditions: P. falciparum in erythrocytes, SYBR Green DNA, 72 h; series mostly up to 28.7 µM
In short: as §1

CP201 = experiment: as above; conditions: P. falciparum in erythrocytes, SYBR Green DNA, 72 h; series mostly up to 28.7 µM
In short: as §1

CP203 = experiment: as above; conditions: P. falciparum in erythrocytes, SYBR Green DNA, 72 h; series mostly up to 28.7 µM
In short: as §1

CP211 = experiment: as above; conditions: P. falciparum in erythrocytes, SYBR Green DNA, 72 h; series mostly up to 28.7 µM
In short: as §1

CP215 = experiment: as above; conditions: P. falciparum in erythrocytes, SYBR Green DNA, 72 h; series mostly up to 28.7 µM
In short: as §1

CP217 = experiment: as above; conditions: P. falciparum in erythrocytes, SYBR Green DNA, 72 h; series mostly up to 28.7 µM
In short: as §1

CP237 = experiment: as above; conditions: P. falciparum in erythrocytes, SYBR Green DNA, 72 h; series mostly up to 28.7 µM
In short: as §1

CP238 = experiment: as above; conditions: P. falciparum in erythrocytes, SYBR Green DNA, 72 h; series mostly up to 28.7 µM
In short: as §1

CP247 = experiment: as above; conditions: P. falciparum in erythrocytes, SYBR Green DNA, 72 h; series mostly up to 28.7 µM
In short: as §1

CP250 = experiment: as above; conditions: P. falciparum in erythrocytes, SYBR Green DNA, 72 h; series mostly up to 28.7 µM
In short: as §1

CP252 = experiment: as above; conditions: P. falciparum in erythrocytes, SYBR Green DNA, 72 h; series mostly up to 28.7 µM
In short: as §1

CP256 = experiment: as above; conditions: P. falciparum in erythrocytes, SYBR Green DNA, 72 h; series mostly up to 28.7 µM
In short: as §1

O=C(O)[C@H]1C[C@@H](CP(=O)(O)O)CCN1
inactive: Potency [2] > 46 µM | Potency [3] > 46 µM | Potency [4] | Potency [5] | Potency [7] | Potency [8] | outcome [9] | Potency [10] | Potency [11] | Potency [12] | Potency [13] | activity, negative = inhibition ([14]; parasite line A) -7.9% | activity, negative = inhibition ([14]; parasite line B) -2.91% | Potency (3D7) | Potency (7G8) | Potency (AA1029) | Potency (AS120) | Potency (ATS189) | Potency (ATS95) | Potency (C2A) | Potency (CP185) | Potency (CP191) | Potency (CP192) | Potency (CP194) | Potency (CP201) | Potency (CP203) | Potency (CP211) | Potency (CP215) | Potency (CP217) | Potency (CP237) | Potency (CP238) | Potency (CP247) | Potency (CP250) | Potency (CP252) | Potency (CP256)
active: Potency [1] 25.1 µM | Potency [6] 7.94 µM
